For 36 compounds, composite z-score results are on record in PubChem BioAssay.

The first experiment can be described thus: binders from COS7 lysate, DM2A8 probe, primary screen, torsin A project, cell lysate, small-molecule microarray, fluorescence 635/667 (AID 1065). Conditions: higher = more signal, COS7 lysate expressing mutant human TOR1A.
Turning to `COC(=O)C(CC#Cc1ccc2c(c1)[C@]1(C(=O)N2)[C@H](C(=O)N2CCCCCCC2)[C@H]2C(=O)O[C@H](c3ccccc3)[C@H](c3ccccc3)N2[C@@H]1c1ccc(O)cc1)C(=O)OC`, the composite z-score was -1.17.
With `C=C[C@H](OC)[C@@H](OC(=O)Nc1ccc(SC)cc1)c1ccc(O)c(F)c1`, the composite z-score is -0.22.
With `O=C1O[C@@H](c2ccccc2)[C@@H](c2ccccc2)N2[C@@H](c3ccc(OCCO)cc3)[C@]3(C(=O)Nc4ccc(C#CCCO)cc43)[C@@H](C(=O)N3CCN(c4ncccn4)CC3)[C@H]12`, the composite z-score turned out to be 0.388.
Compound `C=CCC(OC(C)=O)[C@@H]1[C@@H](N(Cc2cccc3ccccc23)C(=O)Cc2ccc(F)cc2)c2cc(OCCCO)ccc2N1C(=O)Cc1ccc2ccccc2c1` (stereo not given in full) registered a composite z-score of 0.154.
`O=C1O[C@@H](c2ccccc2)[C@@H](c2ccccc2)N2[C@@H](c3ccc(O)cc3)[C@]3(C(=O)Nc4ccc(C#CC5(O)CCCCCC5)cc43)[C@@H](C(=O)Nc3nc4ccccc4s3)[C@H]12` had a composite z-score of 0.91.
In the case of `C#CCCCON=C1C[C@@H](O)[C@@H](O)[C@@H]2[C@@H]3C(=O)N(Cc4ccc5c(c4)OCO5)C(=O)[C@@H]3CC[C@@H]12`, the composite z-score was -0.022.
The compound `O=C1O[C@H](c2ccccc2)[C@H](c2ccccc2)N2[C@H]1[C@@H](C(=O)NC[C@H](O)c1ccccc1)[C@]1(C(=O)Nc3ccc(C#CC4(O)CCCCCC4)cc31)[C@H]2c1ccc(OCCO)cc1` gave a composite z-score of 0.634.
Compound `CCOC(=O)C1=C[C@@H](c2ccccc2)N(S(=O)(=O)c2ccc(C)cc2)[C@H]1c1ccc(F)cc1` displayed a composite z-score of 0.347.
On the same count and under the same terms, for `O=[N+]([O-])c1ccc(C[n+]2ccc3ccc(O)cc3c2)o1` the value was 0.449.

Another experiment is described as follows: small molecules captured by biotinylated probe aFGF2 – biochemical, small-molecule microarray, fluorescence 635/667, stem cell growth factor project, primary screen (AID 1067).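 Also: measures binding of biotinylated aFGF2 protein to printed compounds on slides; z-score merges feature fluorescence and signal-to-noise across triplicate slides.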 Conditions: higher = more signal.
With `CCCNC(=O)[C@@]1(Sc2ccc(C)cc2)CC(=O)N(Cc2ccccc2Cl)[C@@H]1c1ccc(CO)cc1`, the composite z-score is -0.0711.
As for `C[C@H]1COC(=O)[C@H](Cc2ccccc2)NC(=O)[C@@H](C)COC(=O)[C@H](Cc2ccccc2)NC1=O`, the composite z-score is -0.136.
As for `CC(C)N1CC=CC23O[C@@H]4/C=C\CCCOC(=O)C4[C@H]2C(=O)N(CCO)[C@@H]3C1=O` (stereo not given in full), the composite z-score was -0.156.
Same read-out and setting: for `COC(=O)[C@@]1(Cc2ccc(OC)cc2)[C@H]2c3cc(C(=O)N(C)C)n(CCc4ccc(OC)c(Br)c4)c3C[C@H]2CN1C(=O)c1ccccc1` the value was 0.544.
On to `COCCOC(=O)N1C(=O)[C@@]2(c3cc(C#CCCO)ccc31)[C@H](c1ccc(O)cc1)N1[C@H](c3ccccc3)[C@H](c3ccccc3)OC(=O)[C@H]1[C@@H]2C(=O)Nc1nc2ccccc2s1`, for which the composite z-score was 0.0644.
The compound `C=CC[C@]1(C(=O)N2CCCCC2)N=C(c2ccc(OCCCO)cc2)O[C@H]1c1ccccc1N=[N+]=[N-]` came in with a composite z-score of 0.256.
For `CCCC=C(CCC)[C@@H](NS(=O)(=O)c1cccc(C(F)(F)F)c1)c1ccc(C(=O)OC)cc1`, the composite z-score was 0.731.
On the same count and under the same terms, for `COc1ccc([Si](C)(C)[C@@H]2[C@@H](CC(=O)N(CCO)Cc3ccccc3)O[C@]3(C(=O)N(Cc4cccc(N5CCC5=O)c4)c4ccccc43)[C@H]2C)cc1` the value was -0.116; for `COc1cc([C@@H]2N[C@H](C(=O)O)Cc3c2[nH]c2ccccc32)cc(OC)c1OC`, -0.0806; for `COCC(=C=CC[C@H](O)c1ccc(OCCO)cc1)C[C@H](O)c1ccccn1`, -0.156.
`COCCOC(=O)N1C(=O)[C@@]2(c3cc(C#CC4(O)CCCCCC4)ccc31)[C@H](C(=O)N1CCCCCCC1)[C@H]1C(=O)O[C@H](c3ccccc3)[C@H](c3ccccc3)N1[C@@H]2c1ccc(O)cc1` displayed a composite z-score of 0.416.
In the case of `C=CCC(OC(C)=O)[C@@H]1[C@@H](N(Cc2cc3ccccc3o2)C(=O)c2ccc(C)cc2)c2cc(OCCCO)ccc2N1C(=O)c1ccc2ccccc2n1` (stereo not given in full), the composite z-score is -0.187.
Take `C=C(COC)C(=O)CC[C@H](OC(=O)c1ccccc1-c1ccccc1C(=O)O)c1cccc(OCCO)c1`: the composite z-score was -0.103.
As for `CC(C)[Si](OCC[C@H]1O[C@]2(C(=O)N(Cc3ccccc3)c3ccccc32)[C@@H](C)[C@@H]1[Si](C)(C)O)(C(C)C)C(C)C`, the composite z-score is -0.25.
For the compound `CO[C@H]1COC(=O)CC=C[C@H](C)[C@@H](OC)COC(=O)CC=C[C@@H]1C`, the composite z-score is -0.0775.
The compound `COCCOC(=O)N1C(=O)[C@@]2(c3cc(C#CC4=CCCCC4)ccc31)[C@H](C(=O)NC[C@H](O)c1ccccc1)[C@H]1C(=O)O[C@H](c3ccccc3)[C@H](c3ccccc3)N1[C@@H]2c1ccccc1OCCO` yielded a composite z-score of 0.126.
Regarding `COc1cc2c(cc1OC)CN(C(=O)[C@H]1[C@@H]3C(=O)O[C@@H](c4ccccc4)[C@@H](c4ccccc4)N3[C@@H](c3ccc(O)cc3)[C@]13C(=O)Nc1ccc(C#CC4(O)CCCCCC4)cc13)CC2`, the composite z-score was found to be 0.567.
With `CN(C)C(=O)[C@@]1(Cc2ccccc2N=[N+]=[N-])N=C(c2ccc(OCCCO)cc2)O[C@H]1c1ccccc1CN=[N+]=[N-]`, the composite z-score came out at 0.0914.
As to `CO[C@H]1COC(=O)[C@@H](C)COC(=O)[C@H](Cc2ccccc2)NC(=O)CC=C[C@H]1C`, the composite z-score was -0.107.
The compound `CC(=O)NCCCC[C@@H]1NC(=O)[C@H]2C[C@@H](C(=O)NCCCCCCN(C)C)[C@@H](c3cccc(OCCO)c3)N2C1=O` returned a composite z-score of 0.0996.
On to `C=CCC(OC(C)=O)[C@@H]1[C@@H](N(Cc2ccc(-c3ccccc3)cc2)C(=O)c2ccc(-c3ccccc3)cc2)c2cc(OCCCO)ccc2N1C(=O)Cc1ccc(OC)cc1` (stereo not given in full), for which the composite z-score is -0.0676.
In turn, `COCCCNC(=O)[C@@H]1c2ccccc2C(=O)N(CC23CC4CC(CC(C4)C2)C3)[C@H]1c1ccc(CO)cc1` registered a composite z-score of 0.177.
Regarding `C=CCN1C(=O)[C@]2(O[C@H](CCn3cc(CCO)nn3)[C@@H]([Si](C)(C)c3ccc(OC)cc3)[C@@H]2C)c2cc(NC(=O)c3ccc(OC)cc3)ccc21`, the composite z-score stood at 0.0051.
Still for that read-out and setting: then `C=C(CCCC)/C(=C/C[C@@H](OC(=O)c1ccncc1)c1ccc(CO)o1)c1cnc2ccccc2c1`, with 0.0263; and `COC(=O)Cn1c(C(=O)N2CCCC2)cc2c1C[C@H]1CN(C(=O)c3ccccc3)[C@@](Cc3ccc(OC)cc3)(C(=O)OC)[C@@H]21`, with 0.236.
For `C=C(CCCC)C(=O)CC[C@@H](OC(C)=O)c1ccccc1OCCO`, the composite z-score is -0.177.
The same measure, in the same setting: then `CCOC(=O)C[C@H]1[C@H](OC(=O)c2cc3ccccc3oc2=O)[C@@H](NC(=O)C2CCCCC2)c2cc(OCCCO)ccc2N1C(=O)c1ccc2ccccc2n1`, with -0.179; and `COC(=O)C(CC#Cc1ccc2c(c1)[C@]1(C(=O)N2)[C@H](C(=O)N2CCCCCCC2)[C@H]2C(=O)O[C@H](c3ccccc3)[C@H](c3ccccc3)N2[C@@H]1c1ccc(O)cc1)C(=O)OC`, with -0.167.
For `C=C[C@H](OC)[C@@H](OC(=O)Nc1ccc(SC)cc1)c1ccc(O)c(F)c1`, the composite z-score was -0.0493.
Compound `O=C1O[C@@H](c2ccccc2)[C@@H](c2ccccc2)N2[C@@H](c3ccc(OCCO)cc3)[C@]3(C(=O)Nc4ccc(C#CCCO)cc43)[C@@H](C(=O)N3CCN(c4ncccn4)CC3)[C@H]12` came in with a composite z-score of 0.0364.
Turning to `C=CCC(OC(C)=O)[C@@H]1[C@@H](N(Cc2cccc3ccccc23)C(=O)Cc2ccc(F)cc2)c2cc(OCCCO)ccc2N1C(=O)Cc1ccc2ccccc2c1` (stereo not given in full), the composite z-score is -0.0503.
For `O=C1O[C@@H](c2ccccc2)[C@@H](c2ccccc2)N2[C@@H](c3ccc(O)cc3)[C@]3(C(=O)Nc4ccc(C#CC5(O)CCCCCC5)cc43)[C@@H](C(=O)Nc3nc4ccccc4s3)[C@H]12`, the composite z-score was found to be 0.0759.
Regarding `C#CCCCON=C1C[C@@H](O)[C@@H](O)[C@@H]2[C@@H]3C(=O)N(Cc4ccc5c(c4)OCO5)C(=O)[C@@H]3CC[C@@H]12`, the composite z-score is -0.0684.
As for `O=C1O[C@H](c2ccccc2)[C@H](c2ccccc2)N2[C@H]1[C@@H](C(=O)NC[C@H](O)c1ccccc1)[C@]1(C(=O)Nc3ccc(C#CC4(O)CCCCCC4)cc31)[C@H]2c1ccc(OCCO)cc1`, the composite z-score was determined as 0.0589.
On to `CCOC(=O)C1=C[C@@H](c2ccccc2)N(S(=O)(=O)c2ccc(C)cc2)[C@H]1c1ccc(F)cc1`, for which the composite z-score is -0.0317.
Take `O=[N+]([O-])c1ccc(C[n+]2ccc3ccc(O)cc3c2)o1`: the composite z-score is -0.146.
